# Screening data from PubChem BioAssay.
# The list is not random: actives were taken first. Their share in the collection is about 7.5%.
# RORg inh: qHTS for inhibitors of ROR gamma transcriptional activity; Potency, µM (top dose mostly 53.6 µM), without a hit: at the highest dose activity change, negative = inhibition, usual class: inhibitors; Drosophila S2 Gal4-RORgamma UAS-luciferase reporter, 20 h; AID 2551, 2010; Nuclear receptor ROR-gamma (Mus musculus), P51450; 5.4% of 310,000 active; also: potency is read from the fitted curve at half-maximal effect; nearly all actives have a fitted effect of over 60% in size
#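 A Gal4/UAS one-hybrid system in insect cells: metallothionein-promoter Gal4–ROR gamma fusion plus Photinus luciferase reporter. Copper sulfate 700 uM final, 20 hr ambient incubation, luminescent detection after 10 min with reagent.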
# TSHR antag: Antagonists of the Thyroid Stimulating Hormone Receptor: HTS campaign | TSHR-expressing cells, TSH-stimulated cAMP HTRF, 2 h; hits give low values | activity change, negative = inhibition, % at 11.5 µM | 0.2% of 330,000 active | Thyrotropin receptor (Homo sapiens), P16473;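 active = activity change below a set negative limit, meaning inhibition stronger than a set level, cut at about -70% in these data; inconclusive = activity change between two set negative limits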
#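 Antagonism was scored as loss of TSH-driven cAMP in TSHR cells, stimulated with 4nM TSH (EC80) for 2 hours at 37 deg C and detected by homogeneous HTRF competition immunoassay.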
# Gal4-VP16 FLuc: VP16 counterscreen qHTS for inhibitors of ROR gamma transcriptional activity; Drosophila S2 Gal4-VP16 UAS-luciferase, luminescence, 20 h; Potency, µM (doses to about 53.6 µM), without a hit: top-dose activity, negative = inhibition, most hits filed as inhibitors; 3.5% of 310,000 active; AID 2546, 2010;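 also: Gal4-VP16 expression switched on by copper sulfate through the metallothionein promoter; potency is read from the fitted curve at half-maximal effect; nearly all actives have a fitted effect of over 50% in size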
# ELG1 DNA repair: qHTS screen for small molecules that inhibit ELG1-dependent DNA repair in human embryonic kidney (HEK293T) cells expressing luciferase-tagged ELG1 | HEK293T ELG1-luciferase reporter, luminescence, 16 h; DNA damage induced by 5-fluorouridine | Potency, µM (series often up to 46.1 µM), without a hit: at the top dose activity change, negative = inhibition, usual class: inhibitors | 2.3% of 330,000 active | AID 504467, 2011; also: potency is read from the fitted curve at half-maximal effect; nearly all actives have a fitted effect of over 55% in size
#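 Luminescence from the luciferase reporter, measured 30 min after ONE-Glo reagent at room temperature, was the read-out. Beforehand, 2,000 cells per well were exposed for 16 hr at 37 °C to 5-fluorouridine together with compound or vehicle.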
# B2AR arrestin: qHTS assay of beta-arrestin-biased ligands of beta2-adrenergic receptor. Beta-2 adrenergic receptor (Homo sapiens), P07550. beta-arrestin recruitment to beta2AR, cell-based reporter. Potency, µM (highest dose often 46.1 µM), inactives show top-dose activation, actives largely listed as activators. 0.02% of 330,000 active;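 also: potency is read from the fitted curve at half-maximal effect; 0% = DMSO controls and full agonism = EC100 isoproterenol or metaproterenol; nearly all actives have a fitted effect of over 65% in size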
# * marks the source's active call; other numbers are inactive results; ? = inconclusive; · = not tested or not shown; [ ] = another dose, or the depositor's remark. Unless noted, calls follow the shape of the dose curve; as a rule, active = well fitted curve in the direction sought with a large enough effect; inconclusive = small, poorly fitted or top-dose-only effect, or another doubt; inactive = no such curve, though single readings can be large; an effect the other way counts as inactive or inconclusive. Unless noted, % is scaled to controls: 0 for no effect and ±100 for the full control effect.
SMILES,RORg inh,TSHR antag,Gal4-VP16 FLuc,ELG1 DNA repair,B2AR arrestin
Cc1ccc(O)c(NC(=S)NC(=O)CC(C)C)c1,?,10,?,?,0%
COc1ccc(NC(C)C(=O)N/N=C/c2c(O)ccc3ccccc23)cc1 (centres undefined),1.6µM*,-3,3.5µM*,?,-1%
Cc1cccc(/C=N/n2c(-c3ccccc3)n[nH]c2=S)c1O,-38%,-8,?,0%,0%
COc1ccc(NC(=O)c2cc(OC)c(OC)c(OC)c2)cc1S(=O)(=O)N1CCCCC1,24%,-14,0%,-14%,0%
COCCn1c(=O)c(-c2ccc(Cl)cc2)nc2cncnc21,-1%,·,11%,·,·
CCN(CC)c1ccc(S(=O)(=O)Nc2cc(Cl)ccc2Cl)cc1NC(=S)NC(=O)C1CCCC1,5µM*,-6,22µM*,-4%,0%
COc1ccc(/C=C2\SC(=S)N(CCCC(=O)N3CCN(C)CC3)C2=O)cc1,7.1µM*,7,?,3%,-1%
CC(=O)N(C1=C(N2CCOCC2)C(=O)c2ccccc2C1=O)c1ccc(C(=O)O)cc1,?,11,11µM*,23µM*,0%
CCOC(=O)C1CCN(C(=O)C(C)N(c2ccc(Oc3ccccc3)cc2)S(C)(=O)=O)CC1 (centres undefined),-91%,-20,20µM*,-7%,0%
COc1ccccc1NC(=O)COC(=O)c1ccc([N+](=O)[O-])s1,?,-1,-4%,6%,0%
CC(=O)O[C@@H]1CC[C@@]2(C)[C@H](C1)[C@H](OC(C)=O)C[C@@H]1[C@@H]2C[C@H]2[C@@H]3CN4C[C@H](C)CC[C@H]4[C@H](C)[C@H]3CC[C@@]12O,-3%,·,-1%,·,·
N[C@H](COP(=O)(O)O)C(=O)O,20%,·,-18%,·,·
CCOC(=O)c1c(NC(=O)COC(=O)c2cccnc2OCC)sc(C(=O)N(CC)CC)c1C,·,3,·,7.3µM*,1%
CCC(=O)NC(=S)Nc1ccc(OC)cc1OC,11µM*,-5,?,?,-2%
Cc1ccsc1C(=O)Nc1nnc(-c2ccco2)o1,0.28µM*,11,?,9%,0%
CC(C)(C)C(=O)N1CCC[C@H]1C(O)(c1ccccc1)c1ccccc1,?,11,22µM*,-14%,4%
CC1=NN(C(N)=S)C(=O)C1N=Nc1c(Cl)cc([N+](=O)[O-])cc1Cl (centres undefined),0.35µM*,-34,1.6µM*,?,-1%
CCOC(=O)c1ccc(Oc2nc(OC)cc(OC)n2)cc1,27%,0,-5%,-1%,0%
CCS(=O)(=O)N1CCN(c2ccc(C(=O)NC3C4CC5CC(C4)CC3C5)cc2[N+](=O)[O-])CC1 (centres undefined),?,-4,-19%,12µM*,0%
CC1=C(C(=O)OCc2ccc3c(c2)OCO3)C(c2ccc(O)c([N+](=O)[O-])c2)NC(=O)N1 (centres undefined),4%,3,4%,9.2µM*,0%
COC(=O)c1ccc(NC(=O)CCN2CCOCC2)cc1,32%,24,-7%,-13%,-1%
CCN(CC)c1ccc(/C=N/NC(=O)c2cc(C)nc3ccccc23)cc1,11µM*,9,?,0%,0%
c1ccc(CN2CCN(CCCNc3ccc4nnc(-c5ccccc5)n4n3)CC2)cc1,6%,14,-5%,18µM*,-1%
COc1ccc(OC)c(C(=O)COC(=O)COc2ccccc2)c1,·,-3,·,0%,0%
Cc1ccc(C23CC4CC(CC(NC(=O)N5CCN(C)CC5)(C4)C2)C3)cc1,13µM*,·,-23%,4%,0%
SMILES,RORg inh,TSHR antag,Gal4-VP16 FLuc,ELG1 DNA repair,B2AR arrestin
O=C(Nc1ccc(N2CCCCC2)c(Cl)c1)c1cccnc1,?,-10,3%,?,0%
CCOc1cc2[nH]c(=S)n(Cc3ccc(C)o3)c(=O)c2cc1OCC,7.1µM*,-8,11µM*,-9%,0%
S=c1[nH]nc(-c2ccc(Cl)cc2)n1-c1cccnc1,-39%,-2,7%,1%,0%
C[N+](C)(C)CC[N+]1(C)Cc2c(Cl)c(Cl)c(Cl)c(Cl)c2C1,-2%,·,-9%,·,·
CS(=O)(=O)Cc1cccc(C(=O)NN(c2ccccc2)c2ccccc2)c1,18%,1,-4%,-7%,0%
Cc1cc(C(=O)N/N=C/C=C/c2ccccc2[N+](=O)[O-])c(C)o1,?,-16,?,?,-1%
C=CCn1c(=O)/c(=C/c2ccc(Cl)cc2)s/c1=C(/C#N)c1nnc2n1CCCCC2,-14%,-16,-10%,21µM*,0%
Cc1ccc(C(=O)Nc2nnc(-c3ccco3)o2)cc1,?,-6,?,?,0%
COc1ccccc1NC(c1cccnc1)c1ccc2cccnc2c1O (centres undefined),11µM*,-5,?,?,3%
O=C(NN=C1CCCC1)c1ccc([N+](=O)[O-])cc1,11µM*,-1,0%,12%,0%
O=C(OCC(=O)N1N=C(c2ccc(Cl)cc2)CC1c1ccco1)c1cncc(Br)c1 (centres undefined),·,-6,·,9%,0%
COc1ccc(-c2cc3c(=O)n(CC(=O)NCc4cccnc4)nc(C)n3n2)cc1,3%,-139*,-1%,26%,-1%
O=S(=O)(c1ccc2ccccc2c1)N1CCC(c2nc(-c3ccncc3)no2)CC1,?,-14,?,13µM*,-1%
CNC(=S)Nc1ccc(Nc2ccccc2)cc1,11µM*,1,-2%,?,-1%
Cc1ccccc1C(=O)N1CCC(C(=O)OCc2ccccc2Cl)CC1,·,-18,·,5%,0%
O=C(C1CCN(S(=O)(=O)c2cccc3cccnc23)CC1)N1CCCC1,9%,14,-7%,-4%,-4%
S=c1nc(C2COc3ccccc3O2)[nH][nH]1 (centres undefined),13µM*,5,17%,-3%,0%
Cc1ccc(-c2nnc(SCC(=O)Nc3ccc4c(c3)oc3ccccc34)n2C)c(Cl)c1,-15%,-9,10%,18µM*,0%
COc1cccc(NC(=O)Cn2nnc(C(=O)NCc3cccs3)c2N)c1,4%,-2,8%,8%,-1%
CCC(C)(C)C,32%,·,8%,·,·
C=CCNc1nc(Cl)nc(Nc2ccc([N+](=O)[O-])cc2)n1,28%,6,3%,4%,0%
CCc1n[nH]c(=S)n1/N=C/c1ccc2c(c1)OCO2,11µM*,3,?,4%,3%
